Results taken from PubChem BioAssay AID567 (The Scripps Research Institute Molecular Screening Center, 2006).
Out of some 65,000 compounds screened, about 370 (0.57%) were called active.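 Rule for the calls: active = activation above the screen-wide mean activation plus 3 SD (cut at about 19% in these data); inactive = the rest.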 Only a selection was taken, and actives are over-represented in it overall.

What follows are molecules tested against 5-hydroxytryptamine receptor 1A (Homo sapiens) (UniProt P08908) (assay: agonism at serotonin HTR1A receptor – cell-based, CHO, Ga15 NFAT-bla reporter, primary screen (AID 567;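 note: 0% = DMSO wells and 100% = 5-CT at EC100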)). Conditions: CHO 5-HT1a Ga15 NFAT-bla reporter, FRET ratio; at 10 µM; stronger effect = higher value; 0% basal, 100% maximal reference agonist.
Sequence of 5-hydroxytryptamine receptor 1A (Homo sapiens) (P08908 whole entry, looked up): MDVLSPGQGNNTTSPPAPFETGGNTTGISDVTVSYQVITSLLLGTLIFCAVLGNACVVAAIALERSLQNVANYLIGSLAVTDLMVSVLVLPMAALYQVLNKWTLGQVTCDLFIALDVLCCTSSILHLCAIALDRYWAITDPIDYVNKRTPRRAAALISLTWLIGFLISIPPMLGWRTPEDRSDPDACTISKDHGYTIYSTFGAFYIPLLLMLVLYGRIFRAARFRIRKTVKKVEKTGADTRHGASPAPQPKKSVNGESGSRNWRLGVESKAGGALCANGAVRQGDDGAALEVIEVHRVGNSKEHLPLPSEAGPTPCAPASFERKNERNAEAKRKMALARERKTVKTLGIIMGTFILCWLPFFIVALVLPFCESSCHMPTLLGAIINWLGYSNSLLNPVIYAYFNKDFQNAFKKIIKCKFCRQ

SMILES	activation
O=c1c2cc3c(=O)n(CC4CCCO4)c(=O)c3cc2c(=O)n1CC1CCCO1 (stereo not drawn)	-2.73% (inactive)
Cc1ccccc1CSCC(=O)NC(=O)NC(C)(C)C	-1.47% (inactive)
CCCOC(=O)c1cc2ccccc2oc1=O	-1.25% (inactive)
CCc1ccccc1N(CC(=O)N1CCN(c2ccccc2F)CC1)S(C)(=O)=O	-1.54% (inactive)
CCCCC(=O)N1CC2(C)CN(C(=O)CCCC)CC(C)(C1)C2=O	-3.12% (inactive)
CC1CCN(C(=O)Cn2cc(C(=O)c3ccco3)c3ccccc32)CC1	-0.71% (inactive)
CC(C)(C)n1c(=O)[nH]c2c(c1=O)CCC2	-0.19% (inactive)
CC(=O)Cc1nsc(NC(=O)c2ccc(COc3ccc(C)cc3)o2)n1	-1.31% (inactive)
c1ccc(Nc2n[nH]nc2-c2ccccc2)cc1	0.42% (inactive)
C=C(Br)Cn1c(CCCC)nc2ccccc21	0.52% (inactive)
CCOc1ccc(NC(=O)Nc2cc(C)ccc2OC)cc1	-4.41% (inactive)
O=S(=O)(N1CCOCC1)N1CCN(c2ccccc2F)CC1	-0.75% (inactive)
Cc1noc(C)c1COC(=O)Cn1c(C)nc2ccccc21	-2.62% (inactive)
CNC(=O)CSc1nnc(CCc2ccccc2)n1-c1ccccc1	0.04% (inactive)
CCC(=O)c1ccc(OCC(O)CN2CC(C)OC(C)C2)cc1 (stereo not drawn)	-2.72% (inactive)
CCOC(=O)Cn1c(=O)oc2cc(S(=O)(=O)N(C)Cc3ccco3)ccc21	-3.37% (inactive)
CC(C)CCNC(=O)C1CCCN(S(=O)(=O)c2ccc(F)cc2)C1 (stereo not drawn)	0.42% (inactive)
CCN1C(=O)C(C(=O)NC(C)c2ccccc2)C2CC1(C)Oc1ccccc12 (stereo not drawn)	-0.28% (inactive)
Cn1c(=O)c2c(ncn2CC(=O)N2CCN(c3ccccc3)CC2)n(C)c1=O	-0.49% (inactive)
Cc1ccc2nc(NC3=NCN(CCc4ccccc4)CN3)nc(C)c2c1	-1.7% (inactive)
CC(C)Cn1c(N)c(C(=O)NCc2cccs2)c2nc3ccccc3nc21	77.6% (active)

SMILES	activation
Cn1cc(S(=O)(=O)N2CCC(Cc3ccccc3)CC2)c(=O)n(C)c1=O	-1.31% (inactive)
O=C1Nc2c(Br)cc(Br)cc2C1(O)N1CCOCC1 (stereo not drawn)	0.9% (inactive)
CCCNS(=O)(=O)c1ccc(CCC(=O)NCc2cccnc2)cc1	0.51% (inactive)
Cc1nc(NC(=O)CCC(=O)O)sc1C(=O)N(C)C	-1.18% (inactive)
c1ccc2cc(OCCN3CCCC3)ccc2c1	-1% (inactive)
COc1ccc(S(=O)(=O)N2CCC(C(=O)N3CCOCC3)CC2)cc1OC	-2.94% (inactive)
O=C(CCn1c(=S)[nH]c2ccccc2c1=O)NCCCN1CCCC1=O	-0.9% (inactive)
Cc1ccc(CNC(=O)CN2CCN(Cc3ccc(Cl)cc3)C2=O)cc1	0.67% (inactive)
CC1CCCCN1CC(=O)NCc1ccc2c(c1)OCO2 (stereo not drawn)	0.18% (inactive)
CN(C)c1ccc(NC(=O)c2ccncc2)c2ccccc12	-2.38% (inactive)
Cc1ccc2c(c1)NCC(C(=O)NC1CCC(C)CC1)O2 (stereo not drawn)	-2.41% (inactive)
Cc1cc(C)c(NC(=O)CS(=O)CC(=O)Nc2cccnc2)c(C)c1 (stereo not drawn)	0.42% (inactive)
Cc1cc(N2C(=O)c3ccc(C(=O)NCc4ccccc4)cc3C2=O)no1	-3.09% (inactive)
O=C(NC1CCCCC1)n1c(=O)oc2cc(S(=O)(=O)N3CCCCC3)ccc21	1.83% (inactive)
CC1CCCN(c2ccc(C(=O)NCCc3ccccc3)cn2)C1 (stereo not drawn)	-0.9% (inactive)
COC(=O)CNC(=O)c1ccc2c(c1)S(=O)(=O)c1ccccc1C2=O	1.02% (inactive)
COC(=O)c1ccc(S(=O)(=O)c2ccc(C(=O)OC)s2)s1	2.5% (inactive)
COc1cc2ccccc2cc1C(=O)Nc1ccc(S(=O)(=O)Nc2cc(C)on2)cc1	0.01% (inactive)
CCOC(=O)C1CCN(C(c2cc3cc(C)cc(C)c3[nH]c2=O)c2nnnn2C2CCCCC2)CC1 (stereo not drawn)	-0.97% (inactive)
CC(=O)c1ccc(N2C(=NC(=O)C(C)C)SC3CS(=O)(=O)CC32)cc1 (stereo not drawn)	-1.94% (inactive)
N#Cc1c(N)n(CCOC(=O)c2ccc(Cl)cc2)c2nc3ccccc3nc12	27.6% (active)

SMILES	activation
COc1cccc(C2/C(=C(/O)c3ccncc3)C(=O)C(=O)N2CCCN(C)C)c1 (stereo not drawn)	-2.65% (inactive)
O=C(CCn1c(=O)[nH]c2ccccc2c1=O)NCCCN1CCN(c2cccc(Cl)c2)CC1	21.7% (active)
CCCOC(=O)CC1C(=O)NCCN1Cc1ccc(F)cc1 (stereo not drawn)	1.2% (inactive)
O=C(CSc1ncccn1)NC(=O)NCc1ccccc1	-2.73% (inactive)
O=C(c1ccc2c(c1)OCCO2)C1CCN(S(=O)(=O)c2cccc(F)c2)CC1	-3.42% (inactive)
O=C(NC1CCCCC1)c1ccc2c(=O)n(CC3CCCO3)c(=O)[nH]c2c1 (stereo not drawn)	-3.15% (inactive)
Cc1cc(=O)cc(C)[nH]1	-2.27% (inactive)
N#CNC1=NCN(CCc2ccccc2)CN1	-0.74% (inactive)
O=C1CCC(Cc2ccccc2)N1 (stereo not drawn)	-0.21% (inactive)
Cc1noc(COc2ccccc2OCC(O)CNC(C)(C)C)n1 (stereo not drawn)	2.09% (inactive)
Cc1cnc(NC(=O)CSc2nnc(-c3ccc(Cl)cc3Cl)n2N)s1	-1.25% (inactive)
Cn1nc(-c2ccc(Cl)cc2)c2cc(C(=O)NCc3ccco3)sc21	-2.11% (inactive)
COc1ccc(NC(C)=O)cc1NC(=O)CN1CCN(c2ccccn2)CC1	-1.16% (inactive)
C=CCn1c(N)c(C(=O)OCC(C)C)c2nc3ccccc3nc21	0.61% (inactive)
Cc1noc(NS(=O)(=O)c2ccc(N3CC(O)=C(c4ccccc4)C3=N)cc2)c1C	147% (active)
CCOC(=O)Cc1csc(NC(=O)CSc2nc(C)cc(=O)[nH]2)n1	-1.16% (inactive)
Cc1cccc(NC(=O)C2CCCN2S(=O)(=O)c2ccc(F)cc2)c1C (stereo not drawn)	0.24% (inactive)
CCCC(=O)Nc1ccccc1N1CCN(C(=O)c2ccccc2)CC1	0.59% (inactive)
Cc1ccc(NC(=O)Cn2nc(C)c3ccccc3c2=O)c(C)c1	-0.44% (inactive)
O=C(O)C1CCCN(S(=O)(=O)c2cccc3cccnc23)C1 (stereo not drawn)	-4.76% (inactive)
CCOc1ccc2[nH]c(=O)c(C(c3nnnn3CCOC)N3CCOCC3)cc2c1 (stereo not drawn)	-1.3% (inactive)
